Results from PubChem BioAssay (NCI).
About 83,000 compounds went through this panel and 20% of them were active in at least one assay; those are over-represented in the sample as a whole.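 For each line, cells grew in 96-well plates with the test compound present at a single concentration for 48 hours.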 Calls of active or inactive are those of the source. How the source made its calls: active means growth percent below 10; inactive means the rest.

Assays:
Assay in all cases: NCI-60 one-dose screen, 48 h (100 = growth as untreated, 0 = no growth, -100 = all killed)
Details in all cases: 10 µM unless noted
[1] = tested on: NCI-H23 lung
[2] = tested on: NCI-H226 lung
[3] = tested on: NCI-H322M lung
[4] = tested on: HOP-62 NSCLC
[5] = tested on: NCI-H460 lung
[6] = tested on: HOP-92 NSCLC
[7] = tested on: NCI-H522 lung
[8] = tested on: A549/ATCC NSCLC
[9] = tested on: 786-0 renal
[10] = tested on: COLO 205 colon
[11] = tested on: DU-145 prostate
[12] = tested on: K-562 leukemia
[13] = tested on: MALME-3M melanoma
[14] = tested on: MDA-MB-231 breast
[15] = tested on: RXF 393 renal
[16] = tested on: SF-268 CNS
[17] = tested on: SF-295 CNS
[18] = tested on: SF-539 CNS
[19] = tested on: UACC-257 melanoma
[20] = tested on: M14 melanoma

Measured: growth

C/C(Cc1ccc(Cl)cc1)=C(/c1ccc(Cl)cc1)c1ccc(OCCN2CCCC2)cc1
inactive: [1] 78.7% | [2] 96.4% | [3] 93.4% | [4] 91.7% | [5] 35.9% | [6] 60.8% | [7] 73.7% | [8] 69.8% | [9] 86% | [10] 61.6% | [11] 87% | [12] 15.2% | [13] 77.7% | [14] 89.2% | [15] 86.3% | [16] 92.4% | [17] 92.9% | [18] 89.7% | [19] 79.7% | [20] 78.2%

CC1(C)[C@@H](O)CC[C@]2(C)[C@H]3CC[C@@H]4[C@H]5[C@H](C(=O)/C=C/c6ccc(C(F)(F)F)cc6)CC[C@]5(CO)CC[C@@]4(C)[C@]3(C)CC[C@@H]12
active: [13] 8.37% | [20] 7.81%
inactive: [1] 56.9% | [2] 30% | [3] 80.7% | [4] 97.4% | [5] 65.4% | [6] 66% | [7] 60.6% | [8] 47.8% | [9] 64.9% | [10] 73.8% | [11] 70.1% | [12] 32.9% | [14] 71.4% | [15] 32.3% | [16] 75.5% | [17] 72.1% | [18] 55.1% | [19] 67.4%

O=C1c2cccc3cccc(c23)C(=O)N1CC#Cc1ccc2c3c(cccc13)C(=O)N(CCO)C2=O
inactive: [1] 81% | [2] 91.9% | [3] 94.9% | [4] 84.5% | [5] 95.8% | [6] 86.4% | [7] 92% | [8] 97.3% | [9] 98.1% | [10] 118% | [11] 88.6% | [12] 95.1% | [13] 100% | [14] 66.9% | [15] 85.1% | [16] 78.9% | [17] 98.7% | [18] 90.8% | [19] 94.2% | [20] 84.8%

N#C/C(=C\c1ccc(-c2ccc(Br)cc2)o1)c1nc(-c2cccs2)cs1
inactive: [1] 91.3% | [2] 102% | [3] 97.8% | [4] 107% | [5] 103% | [6] 91% | [7] 94.4% | [8] 109% | [9] 100% | [10] 125% | [11] 100% | [12] 97% | [13] 101% | [14] 89.3% | [15] 107% | [16] 102% | [17] 100% | [18] 93.8% | [19] 102% | [20] 95.8%

CC(C)=CCC[C@](C)(O)[C@H]1CC[C@]2(C)[C@@H]1CC[C@@H]1[C@@]3(C)C/C(=C/c4cccc([N+](=O)[O-])c4)C(=O)C(C)(C)[C@@H]3CC[C@]12C
inactive: [1] 74.9% | [2] 84.5% | [3] 103% | [4] 97.4% | [5] 87.2% | [6] 76.6% | [7] 90.5% | [8] 71% | [9] 88% | [10] 94% | [11] 68.2% | [12] 74% | [13] 84.5% | [14] 88.9% | [15] 90.1% | [16] 93.2% | [17] 103% | [18] 96% | [19] 97.9% | [20] 83%

Cn1cc(-c2csc(-c3cn(CCN)c4ccc(F)cc34)n2)c2cccnc21
inactive: [1] 72.4% | [2] 80.2% | [3] 73% | [4] 64.7% | [5] 23.4% | [6] 48.5% | [7] 81.2% | [8] 42% | [9] 79.4% | [10] 67.1% | [11] 68.5% | [12] 11.4% | [13] 87.4% | [14] 59.9% | [15] 82.6% | [16] 85.9% | [17] 92.4% | [18] 80.1% | [19] 100% | [20] 81.4%

CN1CCN(c2nc(-c3csc(-c4cccs4)n3)cc3ccccc23)CC1
active: [5] -25.6% | [10] -51.1% | [12] -35.9% | [20] -44.9%
inactive: [1] 79.1% | [2] 94.5% | [3] 81% | [4] 68.3% | [6] 23% | [7] 70.7% | [8] 47.9% | [9] 48.1% | [11] 55.8% | [13] 70.4% | [14] 41.6% | [15] 40.3% | [16] 49.6% | [17] 83% | [18] 86.7% | [19] 21.6%

Cc1cc(N(CCCNc2ccnc3cc(Cl)ccc23)Cc2ccco2)nc(N2CCOCC2)n1
inactive: [1] 52.8% | [2] 82.7% | [3] 72.6% | [4] 64.4% | [5] 64.8% | [6] 51.8% | [7] 90.5% | [8] 83.1% | [9] 68% | [10] 56.7% | [11] 74.7% | [12] 26.9% | [13] 92.8% | [14] 58.5% | [15] 71% | [16] 77.7% | [17] 62.7% | [18] 51.1% | [19] 106% | [20] 72.5%

CC(C)(C)c1[nH]nc2c1C(c1cc3ccccc3[nH]c1=O)Nc1cc(C(=O)OCc3ccccc3)ccc1N2 (stereo not given)
inactive: [1] 69% | [2] 74.8% | [3] 63% | [4] 65.1% | [5] 19.4% | [6] 87.7% | [7] 74.6% | [8] 41.6% | [9] 49.4% | [10] 84.3% | [11] 65% | [12] 17.1% | [13] 58.7% | [14] 63.3% | [15] 59.7% | [16] 58.9% | [17] 30.3% | [18] 66.1% | [19] 69.7% | [20] 55.6%

CCN1CCN(C(=O)[C@@]2(C)CC[C@]3(C)CC[C@]4(C)C(=CC(=O)[C@@H]5[C@@]6(C)CC[C@H](OCCC#N)C(C)(C)[C@@H]6CC[C@]54C)[C@@H]3C2)CC1
inactive: [1] 87.9% | [2] 89.9% | [3] 106% | [4] 100% | [5] 99.9% | [6] 70.8% | [7] 95.4% | [8] 84.1% | [9] 51% | [10] 95.7% | [11] 97% | [12] 31.8% | [13] 65.3% | [14] 97.5% | [15] 85% | [16] 90.4% | [17] 84% | [18] 80.4% | [19] 88.4% | [20] 96%

O=C1OC(c2ccc(Cl)c(Cl)c2)=C/C1=C/c1cccc([N+](=O)[O-])c1
inactive: [1] 88.1% | [2] 86.3% | [3] 102% | [4] 94.2% | [5] 102% | [6] 94.3% | [7] 90.9% | [8] 97.4% | [9] 105% | [10] 108% | [11] 109% | [12] 99% | [13] 101% | [14] 108% | [15] 96.4% | [16] 97.9% | [17] 101% | [18] 103% | [19] 103% | [20] 106%

O=C1Nc2ccccc2/C1=C/c1cn(CCCn2c3ccccc3c(=O)c3ccccc32)c2ccccc12
inactive: [1] 79.2% | [2] 81.3% | [3] 86.8% | [4] 80.3% | [5] 96.3% | [6] 83.4% | [7] 77.5% | [8] 96.5% | [9] 82.9% | [10] 88.6% | [11] 102% | [12] 91.7% | [13] 98.7% | [14] 67.9% | [15] 104% | [16] 79.2% | [17] 91.5% | [18] 86.8% | [19] 109% | [20] 91.1%

C=CC(=O)N[C@H](Cc1ccc(-c2cc(Cl)cc(Cl)c2)cc1)[C@H](O)[C@@H](O)C(=O)O
inactive: [1] 93.6% | [2] 71.3% | [3] 100% | [4] 87.3% | [5] 94.9% | [6] 84.4% | [7] 59.1% | [8] 72% | [9] 92.2% | [10] 91.9% | [11] 102% | [12] 85% | [13] 90.1% | [14] 98.9% | [15] 101% | [16] 102% | [17] 82.8% | [18] 99.6% | [19] 74.4% | [20] 86.3%

Cc1cc(N(CCCNc2ccnc3cc(Cl)ccc23)Cc2ccco2)nc(N2CCN(C)CC2)n1
active: [10] -21.2% | [13] -49.6% | [18] -62.9% | [19] -63.2% | [20] -82.5%
inactive: [1] 66% | [2] 88.3% | [3] 64.2% | [4] 48.2% | [5] 28.4% | [6] 79.9% | [7] 82.1% | [8] 45% | [9] 59% | [11] 55.6% | [12] 12.9% | [14] 14.4% | [15] 35.9% | [16] 56.1% | [17] 57.1%

Cc1ccccc1-c1nc(C(Cl)Cl)nc2cc(-c3ccccc3)nn12
inactive: [1] 50.4% | [2] 75.3% | [3] 86.3% | [4] 54.9% | [5] 81.5% | [6] 45.8% | [7] 82.8% | [8] 25.1% | [9] 93.7% | [10] 41.7% | [11] 57.8% | [12] 52.2% | [13] 86.2% | [14] 44.9% | [16] 88.1% | [17] 81.6% | [18] 76.3% | [19] 107% | [20] 94%
active: [15] 3.45%
